The record followed here is PubChem BioAssay.

Assay [1] can be described thus: yeast TOR pathway RPL19A-GFP modulators, primary screen, cell-based, S. cerevisiae, multiplex flow cytometry (AID 1862; in the data active = percent of DMSO control GFP below about 86%;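 note: lower values mimic rapamycin by blocking the RPL19A rise seen in DMSO cells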). Particulars: S. cerevisiae RPL19A-GFP strain, flow cytometry fluorescence, 3 h; at 10 µM; stronger effect = lower value.
The nature of assay [2]: modulators of MEP2-GFP levels in yeast, primary screen, S. cerevisiae, multiplex flow cytometry (AID 1867;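 active = GFP response, as percent of the DMSO control, above the screen-wide mean plus 3 SD, about 139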;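 note: median GFP channel fluorescence of barcode-gated MEP2-GFP cells measured by flow cytometry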). Particulars: S. cerevisiae MEP2-GFP strain, 3 h, at 10 µM, stronger effect = higher value, 100% means same as DMSO wells. (In general: Flow cytometry measures light scatter and fluorescence of single cells or particles in a stream.)
Assay [3] can be described thus: modulators of CIT2-GFP expression in yeast, primary screen, S. cerevisiae, GFP fusion, multiplex flow cytometry (AID 1870;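 active = percent response above a set limit, the screen-wide mean plus 3 SD, cut at about 130% in these data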;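 note: barcoded CIT2-GFP strain pooled with four other GFP strains with rapamycin as positive control; median GFP fluorescence per well over plate mean of DMSO wells so 100% = DMSO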). Particulars: 3 h, at 10 µM, stronger effect = higher value.
A short description of assay [4]: modulators of LAP4-GFP expression in yeast, primary screen, S. cerevisiae, multiplex flow cytometry (AID 1873;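 active = GFP signal, as percent of the solvent control, above the screen mean plus 3 SD, about 149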). Particulars: 3 h, at 10 µM, stronger effect = higher value.
A short description of assay [5]: modulators of AGP1-GFP expression in yeast TOR pathway, primary screen, cell-based, multiplex flow cytometry, S. cerevisiae (AID 1887;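 active = GFP signal above the screen-wide mean plus 3 SD, that is over about 124.5% of the solvent control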;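 note: AGP1-GFP fusion strain of S. cerevisiae within a five-strain barcoded multiplex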). The settings on record: 3 h, at 10 µM, stronger effect = higher value.
Assay [6] in a line: inhibitors of CD8+ T cell-vesicle binding, pilot screen, LFA-1/ICAM-1 modulator project, MLPCN validation set, flow cytometry (AID 2523;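 active = response below a set limit, under 55% cells CD8-positive and vesicle-bound, and CD8 cells' 90th-percentile brightness under 279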;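 for vesicle binding response: mean PE anti-B7-1 fluorescence of CD8+ cells relative to row control; 100% = QL9-loaded vesicles with DMSO vehicle in the same plate row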). The settings on record: 2C mouse CD8+ T cells, at 7 µM, stronger effect = lower value; double positive events: measured here: CD8+/vesicle+ event percentage.
Assay [7] deals with Integrin beta-1 (Homo sapiens) + Integrin alpha-4 (Homo sapiens) (UniProt P13612+P05556). Briefly: inhibition of HUTS-21 binding to VLA-4, pilot screen, VLA-4 allosteric modulator project, U937 cells, HUTS-21 mAb, flow cytometry, validation set (AID 2674;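 active = inhibition above 50%, about 3 SD of the validation set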;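 note: antibody binding induced by the VLA-4 ligand LDV present at three times its Kd; 0% = LDV ligand with antibody and no compound and 100% = antibody without LDV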). Particulars: HUTS-21 LIBS mAb binding, at 6.7 µM, stronger effect = higher value, binding induced by LDV ligand.
Assay [8] in a line: superoxide lowering in aged yeast cells, pilot screen, validation compound set (AID 2706;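 active = superoxide response below 65% of plate, a cut near 3 SD across the whole screen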;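 note: yeast exposed to compound for one week at 30 degrees C before staining; 100% = mean of all compound wells on the same plate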). Particulars: S. cerevisiae aging, superoxide DHE fluorescence; at 10 µM; stronger effect = lower value.
Assay [9] addresses Beta-adrenergic receptor kinase 1 (Homo sapiens) (UniProt P25098). The assay is described as follows: GRK2 binders displacing RNA aptamer, biochemical, validation, human GRK2, bead flow cytometry (AID 488806;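 active = aptamer binding inhibition above 30%, about 3 SD of noise from non-fluorescent compounds; inactive = inhibition at or below 30%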). The settings on record: bead-bound GRK2, FAM-aptamer displacement, at 10 µM, stronger effect = higher value.
Assay [10] addresses Beta-2 adrenergic receptor (Homo sapiens) (UniProt P07550). Briefly: beta2AR agonists driving receptor internalization, pilot screen, cell-based, FAP fluorogen, flow cytometry, validation set (AID 504459).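 Note: agonist-driven loss of surface beta2AR via internalization measured by FAP dye flow cytometry.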 Particulars: Am2.2-beta2AR cells, FAP surface receptor flow cytometry; at 10 µM; stronger effect = higher value.
Assay [11] addresses AP-2 complex subunit beta (Homo sapiens) (UniProt P63010). Briefly: inhibitors of arrestin peptide binding to AP2, pilot screen, biochemical, validation set, GST-AP2 beads, flow cytometry (AID 504541;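 active = inhibition above 54%, about 3 SD of non-fluorescent compounds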;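 note: AP2 carries R879A mutation and is captured from E. coli lysate; bead-bound FITC arrestin peptide fluorescence measuring arrestin peptide binding to AP2; 0% = DMSO wells and 100% = excess unlabeled arrestin peptide control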). Particulars: FITC arrestin peptide, at 10 µM, stronger effect = higher value, AP2 beta2 appendage fragment, R879A mutant.
Assay [12] can be described thus: yeast V-ATPase proton transport modulators, S. cerevisiae, pHLuorin, HTS validation (AID 504600; in the data active = response above about 15%;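 note: plate controls were DMSO for no effect and reference compound for full effect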). The settings on record: S. cerevisiae pHLuorin cytosolic pH, at 10 µM, stronger effect = higher value.
For assay [13], the system named is anti-desmoglein-3 scFv antibody binding to human DSG3. Briefly: inhibitors of anti-DSG3 scFv binding to DSG3, pilot screen, biochemical, validation compound set, bead-based, flow cytometry (AID 588368;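 active = binding below the plate cutoff, the plate median minus 3 SD, with a reading above zero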;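 note: signal is the median channel fluorescence of bead-bound GFP antibody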). The settings on record: Protein G beads, DSG3-Fc, scFv-GFP binding, at 10 µM, stronger effect = lower value.
Assay [14] is described as follows: inhibitors of fungal efflux pumps CDR1, CDR2, MDR1, pilot screen, validation compound set, multiplex, phenotypic (AID 588506;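 active = efflux inhibition above 0.42, the validation set average plus 4 SD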;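 note: Nile Red retained in cells so higher fluorescence means more efflux inhibition; 0 = negative control wells and 1 = enniatin B 25 µM full block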). The settings on record: S. cerevisiae pump-expressing triplex, Nile Red efflux flow cytometry; at 10 µM; stronger effect = higher value; the pumps come from Candida albicans.
The target in assay [15] is ATP-binding cassette sub-family B member 6 (Homo sapiens) (UniProt Q9NP58). Briefly: ABCB6 transporter inhibitors, pilot screen, K562-ABCB6 cells, flow cytometry, validation set (AID 588550;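 active = inhibition above the screen-wide mean plus 3 SD, about 51%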;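 note: 0% = DMSO wells and 100% = benzethonium chloride 70 µM positive control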). Particulars: K562-ABCB6 porphyrin accumulation, 1 h, at 10 µM, stronger effect = higher value.
The nature of assay [16]: promoters of myeloid differentiation in arrested cells, primary screen, cell-based, GFP/MAC1 double positive, flow cytometry, validation set (AID 588685;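 active = differentiation response of at least 50%, scaled between solvent and reference control, from cells with both markers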;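 note: compound exposure lasts four days before antibody staining and flow analysis; 0% = DMSO wells and 100% = 5 µM fulvestrant positive control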). The settings on record: ER-HoxA9 marrow cells, stronger effect = higher value, normalized: vehicle 0, fulvestrant 100.

Structures are written as SMILES. Inconclusive results are not listed. The source made the active and inactive calls.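 Rule for the calls, unless noted: active = percent response above 42, roughly 3 SD of non-fluorescent test compounds; inactive = the rest.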

AP-2 complex subunit beta (Homo sapiens), sequence (P63010 whole entry, looked up, the tested form may be a part, one chain of several): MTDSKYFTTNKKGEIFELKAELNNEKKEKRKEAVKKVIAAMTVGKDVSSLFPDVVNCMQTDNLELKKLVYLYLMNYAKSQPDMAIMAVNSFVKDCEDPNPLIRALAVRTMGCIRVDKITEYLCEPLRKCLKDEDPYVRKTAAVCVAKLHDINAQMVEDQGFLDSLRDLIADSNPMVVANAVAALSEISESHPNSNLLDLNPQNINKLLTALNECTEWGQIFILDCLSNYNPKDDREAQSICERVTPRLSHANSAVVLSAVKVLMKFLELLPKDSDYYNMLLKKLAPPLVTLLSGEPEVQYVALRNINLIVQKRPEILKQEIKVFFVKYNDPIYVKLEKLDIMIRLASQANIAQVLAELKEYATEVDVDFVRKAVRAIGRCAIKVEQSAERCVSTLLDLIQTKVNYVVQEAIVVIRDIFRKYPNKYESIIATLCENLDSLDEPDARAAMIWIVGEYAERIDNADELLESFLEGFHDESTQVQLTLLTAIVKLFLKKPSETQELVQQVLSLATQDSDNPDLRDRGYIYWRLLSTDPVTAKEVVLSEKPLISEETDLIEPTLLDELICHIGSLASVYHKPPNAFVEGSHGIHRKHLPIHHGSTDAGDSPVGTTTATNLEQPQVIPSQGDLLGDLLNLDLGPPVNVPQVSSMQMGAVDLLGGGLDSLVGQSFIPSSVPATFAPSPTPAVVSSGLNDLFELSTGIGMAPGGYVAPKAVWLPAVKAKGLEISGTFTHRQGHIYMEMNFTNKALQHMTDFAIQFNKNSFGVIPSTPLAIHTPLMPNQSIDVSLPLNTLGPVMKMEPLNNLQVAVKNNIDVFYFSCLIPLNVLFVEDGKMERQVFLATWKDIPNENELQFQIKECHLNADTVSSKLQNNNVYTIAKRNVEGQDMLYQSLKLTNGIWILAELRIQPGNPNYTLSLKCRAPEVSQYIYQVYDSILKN
Beta-adrenergic receptor kinase 1 (Homo sapiens), sequence (P25098 whole entry, looked up): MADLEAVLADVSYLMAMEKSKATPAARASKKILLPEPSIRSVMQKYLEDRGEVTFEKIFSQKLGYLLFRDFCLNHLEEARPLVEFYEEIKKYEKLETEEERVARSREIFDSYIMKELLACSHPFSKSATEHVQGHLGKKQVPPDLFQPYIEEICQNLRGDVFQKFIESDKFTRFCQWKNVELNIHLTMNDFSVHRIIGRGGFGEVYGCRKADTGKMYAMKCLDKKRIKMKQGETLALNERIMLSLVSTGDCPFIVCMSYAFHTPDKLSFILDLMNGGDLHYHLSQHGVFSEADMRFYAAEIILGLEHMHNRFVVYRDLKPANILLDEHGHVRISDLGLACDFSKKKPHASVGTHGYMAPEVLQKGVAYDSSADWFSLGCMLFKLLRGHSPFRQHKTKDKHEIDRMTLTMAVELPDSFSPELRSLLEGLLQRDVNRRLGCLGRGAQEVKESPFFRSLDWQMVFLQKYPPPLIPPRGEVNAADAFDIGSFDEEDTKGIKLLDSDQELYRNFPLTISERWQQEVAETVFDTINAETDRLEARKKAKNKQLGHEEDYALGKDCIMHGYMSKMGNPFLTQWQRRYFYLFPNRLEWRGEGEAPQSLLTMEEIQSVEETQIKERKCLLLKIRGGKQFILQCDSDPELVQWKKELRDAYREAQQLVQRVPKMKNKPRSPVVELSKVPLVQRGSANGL
ATP-binding cassette sub-family B member 6 (Homo sapiens), sequence (Q9NP58 whole entry, looked up): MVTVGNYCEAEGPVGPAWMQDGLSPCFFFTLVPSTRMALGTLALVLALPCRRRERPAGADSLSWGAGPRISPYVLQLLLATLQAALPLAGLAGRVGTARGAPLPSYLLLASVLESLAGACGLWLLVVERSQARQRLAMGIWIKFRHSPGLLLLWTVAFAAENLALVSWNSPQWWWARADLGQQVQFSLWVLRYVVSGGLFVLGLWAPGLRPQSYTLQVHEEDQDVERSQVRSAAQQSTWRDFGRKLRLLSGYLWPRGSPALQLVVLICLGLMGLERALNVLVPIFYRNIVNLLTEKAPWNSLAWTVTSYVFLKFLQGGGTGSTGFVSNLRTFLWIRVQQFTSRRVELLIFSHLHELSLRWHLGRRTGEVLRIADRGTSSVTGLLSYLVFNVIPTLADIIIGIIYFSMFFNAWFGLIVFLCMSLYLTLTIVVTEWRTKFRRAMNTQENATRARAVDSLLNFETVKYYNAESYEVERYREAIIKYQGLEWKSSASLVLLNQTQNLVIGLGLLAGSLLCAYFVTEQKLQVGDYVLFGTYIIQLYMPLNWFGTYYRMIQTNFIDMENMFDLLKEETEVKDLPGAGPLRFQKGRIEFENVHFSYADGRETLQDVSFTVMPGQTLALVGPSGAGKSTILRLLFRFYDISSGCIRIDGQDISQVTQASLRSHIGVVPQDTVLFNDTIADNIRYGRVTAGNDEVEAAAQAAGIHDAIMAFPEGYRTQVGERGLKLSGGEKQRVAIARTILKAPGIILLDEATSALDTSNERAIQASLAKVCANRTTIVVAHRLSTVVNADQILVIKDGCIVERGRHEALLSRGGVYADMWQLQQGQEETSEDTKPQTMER
Beta-2 adrenergic receptor (Homo sapiens), sequence (P07550 whole entry, looked up): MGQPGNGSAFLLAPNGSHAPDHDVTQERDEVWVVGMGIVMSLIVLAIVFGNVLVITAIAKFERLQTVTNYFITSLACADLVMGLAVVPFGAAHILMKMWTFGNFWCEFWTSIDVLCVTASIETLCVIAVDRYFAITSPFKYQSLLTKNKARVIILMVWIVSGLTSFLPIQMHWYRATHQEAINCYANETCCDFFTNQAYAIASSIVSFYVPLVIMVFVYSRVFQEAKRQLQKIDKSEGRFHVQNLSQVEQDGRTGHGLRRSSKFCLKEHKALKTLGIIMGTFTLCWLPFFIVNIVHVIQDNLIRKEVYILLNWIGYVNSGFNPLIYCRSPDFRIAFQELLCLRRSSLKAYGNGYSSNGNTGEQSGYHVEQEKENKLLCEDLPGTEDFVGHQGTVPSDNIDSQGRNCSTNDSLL
Integrin beta-1 (Homo sapiens) + Integrin alpha-4 (Homo sapiens), sequence (P05556 whole entry, looked up): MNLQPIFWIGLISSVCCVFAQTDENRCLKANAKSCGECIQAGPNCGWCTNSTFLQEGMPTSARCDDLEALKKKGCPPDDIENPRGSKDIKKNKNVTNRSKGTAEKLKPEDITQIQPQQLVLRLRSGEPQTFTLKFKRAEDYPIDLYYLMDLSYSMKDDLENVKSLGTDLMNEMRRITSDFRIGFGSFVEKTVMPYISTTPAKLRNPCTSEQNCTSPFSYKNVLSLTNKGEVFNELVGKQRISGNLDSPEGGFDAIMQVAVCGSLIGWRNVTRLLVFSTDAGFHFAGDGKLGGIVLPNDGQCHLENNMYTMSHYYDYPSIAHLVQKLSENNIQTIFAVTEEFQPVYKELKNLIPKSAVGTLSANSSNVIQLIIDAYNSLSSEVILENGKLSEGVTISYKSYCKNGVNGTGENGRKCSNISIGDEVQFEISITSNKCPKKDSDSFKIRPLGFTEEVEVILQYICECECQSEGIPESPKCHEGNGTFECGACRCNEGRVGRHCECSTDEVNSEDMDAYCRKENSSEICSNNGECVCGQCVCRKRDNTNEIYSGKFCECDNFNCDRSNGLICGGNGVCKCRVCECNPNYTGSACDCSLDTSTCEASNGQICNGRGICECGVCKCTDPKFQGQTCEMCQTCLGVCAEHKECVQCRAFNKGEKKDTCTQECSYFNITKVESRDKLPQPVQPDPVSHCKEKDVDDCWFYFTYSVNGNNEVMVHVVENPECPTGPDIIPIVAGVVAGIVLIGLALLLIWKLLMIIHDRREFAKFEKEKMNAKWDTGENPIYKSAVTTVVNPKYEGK
Integrin beta-1 (Homo sapiens) + Integrin alpha-4 (Homo sapiens), sequence (P13612 whole entry, looked up): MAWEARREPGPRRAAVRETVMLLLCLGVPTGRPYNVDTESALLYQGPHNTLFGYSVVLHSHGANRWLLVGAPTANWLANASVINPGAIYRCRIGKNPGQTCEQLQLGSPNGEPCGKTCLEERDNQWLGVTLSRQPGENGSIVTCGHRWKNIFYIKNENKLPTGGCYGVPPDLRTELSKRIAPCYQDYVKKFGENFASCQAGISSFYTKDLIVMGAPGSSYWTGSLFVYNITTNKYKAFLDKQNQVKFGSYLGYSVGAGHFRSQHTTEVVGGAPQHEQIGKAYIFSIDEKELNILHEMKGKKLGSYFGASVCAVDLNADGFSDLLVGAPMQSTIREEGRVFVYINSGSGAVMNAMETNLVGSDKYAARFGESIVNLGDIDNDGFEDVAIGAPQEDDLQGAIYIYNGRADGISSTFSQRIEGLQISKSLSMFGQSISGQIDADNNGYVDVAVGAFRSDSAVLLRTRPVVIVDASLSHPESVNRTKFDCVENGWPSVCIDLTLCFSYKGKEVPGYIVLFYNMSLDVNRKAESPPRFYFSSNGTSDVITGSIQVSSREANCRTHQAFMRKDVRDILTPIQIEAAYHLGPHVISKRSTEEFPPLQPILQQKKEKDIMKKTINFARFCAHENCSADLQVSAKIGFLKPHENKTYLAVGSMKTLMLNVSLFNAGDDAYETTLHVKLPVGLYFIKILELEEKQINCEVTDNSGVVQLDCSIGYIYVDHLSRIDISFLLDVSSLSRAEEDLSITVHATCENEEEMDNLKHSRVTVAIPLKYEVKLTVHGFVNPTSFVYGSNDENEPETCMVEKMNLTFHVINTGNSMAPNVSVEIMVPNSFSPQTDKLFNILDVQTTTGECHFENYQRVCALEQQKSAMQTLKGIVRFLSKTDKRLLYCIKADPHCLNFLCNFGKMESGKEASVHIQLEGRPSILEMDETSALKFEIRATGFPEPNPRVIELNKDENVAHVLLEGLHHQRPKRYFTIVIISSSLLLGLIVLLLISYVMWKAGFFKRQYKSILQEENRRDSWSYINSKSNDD

The inhibition is the drop in the measured response relative to a control, in per cent. With `COc1ccc(/C=C/C(=O)Nc2ccccc2C(=O)O)cc1OC`, in [1], the percent of DMSO control GFP was 111% (inactive). Also, the GFP response vs DMSO in assay [2] was 110% (inactive); in assay [4], 76.9% (inactive). In addition, the percent response of DMSO control in assay [3] was 106% (inactive). The GFP response, % of DMSO in assay [5] was 99.5% (inactive). This molecule displayed a double positive events in assay [6] of 60.2%. Also, in assay [6], the vesicle binding response is 50.8% (inactive). In addition, the inhibition in assay [7] is -5.64% (inactive); in assay [11], -8.31% (inactive); in [15], 3% (inactive). The superoxide response (% of plate) in [8] is 123% (inactive). Besides, in assay [9], the aptamer binding inhibition was 3% (inactive). In addition, the response was 12.8% (inactive) in assay [10] and 6.81% (inactive) in assay [12]. In addition, the binding (% of control) in assay [13] is 96.9% (inactive). Moreover, the efflux inhibition (fraction of control) in assay [14] is 0.02 (inactive). In addition, the differentiation response in assay [16] is -5.62% (inactive).

For the molecule `O=C(N1CCCCC1)C1(c2ccccc2)CCOCC1`, the percent of DMSO control GFP in assay [1] was 99.3% (inactive). Moreover, the GFP response vs DMSO in assay [2] was 103% (inactive); in [4], 129% (inactive). For the same molecule, in assay [3], the percent response of DMSO control is 92% (inactive). In assay [5], the GFP response, % of DMSO was 103% (inactive). In assay [6], the double positive events amounted to 57.5%. Besides, in [6], the vesicle binding response is 213% (inactive). Besides, the inhibition in assay [7] is -3.16% (inactive); in [11], 7.05% (inactive); in [15] it was 5% (inactive). Further, the superoxide response (% of plate) in assay [8] is 92.5% (inactive). Moreover, in [9], the aptamer binding inhibition is 1% (inactive). Moreover, the response in assay [10] is -7.86% (inactive); in assay [12] it was 0.45% (inactive). Further, in [13], the binding (% of control) was 104% (inactive). Besides, the efflux inhibition (fraction of control) in [14] was -0.17 (inactive). Also, the differentiation response in assay [16] was -24.8% (inactive).

On to `CC(=O)SC1CC2=CC(=O)CCC2(C)C2CCC3(C)C(CCC34CCC(=O)O4)C12` (stereo not given), for which the percent of DMSO control GFP in assay [1] was 103% (inactive). The GFP response vs DMSO in [2] was 103% (inactive); in assay [4], 109% (inactive). In [3], the percent response of DMSO control was 107% (inactive). Besides, the GFP response, % of DMSO in assay [5] was 107% (inactive). The double positive events in assay [6] was found to be 64.4%. The vesicle binding response in assay [6] is 247% (inactive). For the same molecule, the inhibition in assay [7] was -3.57% (inactive); in [11], -8.52% (inactive); in assay [15], -3% (inactive). The superoxide response (% of plate) in assay [8] is 98.5% (inactive). For the same molecule, the aptamer binding inhibition in [9] is 5% (inactive). The response is -4.96% (inactive) in assay [10] and 1.6% (inactive) in assay [12]. The binding (% of control) in assay [13] was 100% (inactive). Moreover, the efflux inhibition (fraction of control) in [14] was -0.04 (inactive). Moreover, the differentiation response in assay [16] is 3.18% (inactive).

As to `O=S(=O)(CCc1nc2ccccc2[nH]1)c1ccc(Cl)cc1`, the percent of DMSO control GFP in [1] is 98.6% (inactive). Further, the GFP response vs DMSO was 106% (inactive) in assay [2] and 124% (inactive) in assay [4]. Besides, the percent response of DMSO control in assay [3] is 98.6% (inactive). Further, in [5], the GFP response, % of DMSO was 99.7% (inactive). Moreover, in assay [6], the double positive events is 60.3%. For the same molecule, the vesicle binding response in assay [6] is 159% (inactive). Further, the inhibition in assay [7] was -7.25% (inactive); in [11] it was -4.72% (inactive); in [15], -7% (inactive). Further, the superoxide response (% of plate) in [8] is 104% (inactive). In addition, the aptamer binding inhibition in assay [9] is -2% (inactive). Further, the response in assay [10] is 13.4% (inactive); in [12], -0.13% (inactive). Moreover, the binding (% of control) in assay [13] was 103% (inactive). Also, in [14], the efflux inhibition (fraction of control) is -0.21 (inactive). In addition, in assay [16], the differentiation response is -16.8% (inactive).

`COc1ccc2c3c([nH]c2c1)C1(NCC3)C(=O)Nc2ccccc21` (stereo not given): the percent of DMSO control GFP in assay [1] was 95.4% (inactive). The GFP response vs DMSO was 105% (inactive) in assay [2] and 103% (inactive) in [4]. In [3], the percent response of DMSO control was 89.1% (inactive). Besides, in assay [5], the GFP response, % of DMSO is 101% (inactive). In [6], this molecule came in with a double positive events of 59.5%. The vesicle binding response in [6] was 175% (inactive). Further, the inhibition is -15.4% (inactive) in assay [7], 10.3% (inactive) in assay [11] and -6% (inactive) in assay [15]. Besides, the superoxide response (% of plate) in assay [8] was 97.3% (inactive). Moreover, the aptamer binding inhibition in [9] is 0% (inactive). Also, the response is -10.9% (inactive) in [10] and -0.21% (inactive) in assay [12]. Also, in assay [13], the binding (% of control) was 97.6% (inactive). Also, the efflux inhibition (fraction of control) in assay [14] is 0.05 (inactive). Further, in assay [16], the differentiation response is 10.4% (inactive).
